In the library only some 10% were active in any assay of this set; here they are far more common.
MmCpn inh: Inhibitors of TCP-1 ring complex (TRiC) of Methanococcus maripaludis (MmCpn): qHTS. Chaperonin Mm-Cpn (Methanococcus maripaludis). purified Mm-Cpn ATPase, ADP Transcreener TR-FRET. Potency, µM (titrated, usually from 76.9 µM), inactives show at the top dose activity, negative = inhibition, most hits filed as inhibitors. hit rate 0.031% among 330,000. AID 504842, 2011; also: potency is read from the fitted curve at half-maximal effect; % is scaled to controls: 0 for no effect and ±100 for the full control effect; nearly all actives have a fitted effect of over 80% in size
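Compound-treated chaperonin, 25 nM final, turns over 10 uM ATP at 37°C for 30 min following a 10 min preincubation; ADP generated competes with ADP-d2 for Eu-cryptate antibody, lowering FRET.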
Sfp inh: qHTS Assay for Inhibitors of Bacillus subtilis Sfp phosphopantetheinyl transferase (PPTase); 4'-phosphopantetheinyl transferase ffp (Bacillus subtilis), Q9F4F7; Biochemical Sfp PPTase activity, qHTS; Potency, µM, for the others: largest response in the series, negative = inhibition, actives largely listed as inhibitors; hit rate 3.5% among 310,000; AID 1490, 2009;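 also: the enzyme is Sfp with the accession as filed and its product quenches rhodamine fluorescence; potency is read from the fitted curve at half-maximal effect; 0% = enzyme reaction without inhibitor and -100% = no enzyme wells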
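Step 1, compound plus 15 nM Sfp-PPTase, 15 min, room temperature. Step 2, add rhodamine-CoA (5 uM) and BHQ-2-YbbR (12.5 uM). Step 3, read 525/598 nm fluorescence at 0 and 30 min.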
CCT modulator: High-Throughput Screening for Modulators of Cytosolic Chaperonin Activity. hit rate 0.3% among 360,000. purified chaperonin ATPase assay, HTRF ADP detection, 30 min. activity change, % (test concentration not listed), hits read low; in the data active = activity change below about -30%; also: % is scaled to controls: 0 for no effect and ±100 for the full control effect
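TRiC at 40 or 20 nM final (batch-dependent) in 30 mM Tris pH 7.4, 100 mM KCl, 5 mM MgCl2, 1 mM DTT, with compound at single 76 uM and 10 uM ATP, 30 min at 37 deg C. ADP detected by HTRF Transcreener, 665/615 ratio.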
G9a inh: qHTS Assay for Inhibitors of Histone Lysine Methyltransferase G9a; Histone-lysine N-methyltransferase EHMT2 (Homo sapiens), Q96KQ7; G9a H3K9 monomethylation, AlphaScreen, 2 h; Potency, µM (top dose mostly 102 µM), for inactives: at the highest dose activity, negative = inhibition, actives largely listed as inhibitors; hit rate 8.8% among 350,000; also: potency is read from the fitted curve at half-maximal effect; % is scaled to controls: 0 for no effect and ±100 for the full control effect; nearly all actives have a fitted effect of over 75% in size
Target sequence (Q96KQ7 913-1193 limits assumed): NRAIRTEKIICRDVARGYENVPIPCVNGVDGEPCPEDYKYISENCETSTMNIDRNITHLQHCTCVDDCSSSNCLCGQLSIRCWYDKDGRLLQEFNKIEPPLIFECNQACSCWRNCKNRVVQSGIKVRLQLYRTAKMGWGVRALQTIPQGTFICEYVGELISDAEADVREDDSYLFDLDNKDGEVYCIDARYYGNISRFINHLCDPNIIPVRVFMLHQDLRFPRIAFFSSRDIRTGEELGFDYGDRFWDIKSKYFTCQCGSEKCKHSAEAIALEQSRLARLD
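Chemiluminescent proximity detection of H3K9 monomethylation, read after 10 min bead incubation in the dark. Reaction: 20 nM G9a, 500 nM biotin-H3K9 peptide, 20 uM SAM cofactor, 2 h, room temperature, following 15 min enzyme-compound preincubation.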
PLK1 PBD inh: qHTS for Inhibitors of PLK1-PDB (polo-like kinase 1 - polo-box domain): Primary Screen. AID 720504, 2013. Potency, µM, inactives show max response, negative = inhibition, hits mostly inhibitors. hit rate 2.8% among 360,000. Plk1 PBD binding of FITC phosphopeptide, fluorescence polarization. Serine/threonine-protein kinase PLK1 (Homo sapiens), P53350; also: potency is read from the fitted curve at half-maximal effect; series mostly up to about 57 µM; % is scaled to controls: 0 for no effect and ±100 for the full control effect; nearly all actives have a fitted effect of over 65% in size
VDR inh: Inhibitors of the vitamin D receptor (VDR): qHTS. hit rate 0.93% among 400,000. Potency, µM, inactives show max response, negative = inhibition, usual class: inhibitors. VDR-SRC2-3 peptide fluorescence polarization, 2 h; also: potency is read from the fitted curve at half-maximal effect; % is scaled to controls: 0 for no effect and ±100 for the full control effect
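FP read-out; VDR + SRC2-3 coactivator peptide; 23 nl compound by pintool; 2 h RT incubation; reagents held at 4 deg C, protected from light.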
VDR confirm: qHTS for Inhibitors of the vitamin D receptor (VDR): Hit Validation in Primary Screen; shares compounds with VDR inh; VDR-coactivator inhibition assay, qHTS confirmation; Potency, µM, usual class: inhibitors; hit rate 89% among 840; AID 602199, 2012; also: potency is read from the fitted curve at half-maximal effect
VDR FP fluor: qHTS for Inhibitors of the vitamin D receptor (VDR): Hit Validation using a Fluorescein Assay. shares compounds with VDR inh. VDR-coactivator binding, fluorescein fluorescence polarization. Potency, µM (titrated, usually from 57.1 µM), for inactives: at the highest dose activity change, negative = inhibition, most hits filed as inhibitors. hit rate 48% among 840; also: potency is read from the fitted curve at half-maximal effect
VDR bla reporter: qHTS for Inhibitors of the vitamin D receptor (VDR): Hit Validation using a Beta-Lactamase Assay. shares compounds with VDR inh. VDR beta-lactamase reporter cells, FRET ratio; cells co-treated with VDR agonist LG190178. Potency, µM (highest dose often 46.1 µM), without a hit: top-dose activity change, negative = inhibition, most hits filed as inhibitors. hit rate 23% among 840. AID 602202, 2012; also: potency is read from the fitted curve at half-maximal effect; % is scaled to controls: 0 for no effect and ±100 for the full control effect
VDR cytotox: qHTS for Inhibitors of the vitamin D receptor (VDR): Hit Validation using a Cytotoxicity Assay; shares compounds with VDR inh; cytotoxicity counter-screen, cell viability, qHTS; Potency, µM (highest dose often 48.3 µM), without a hit: at the top dose activity change, negative = cytotoxicity, usual class: cytotoxic; hit rate 18% among 840; AID 602204, 2012;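 also: potency is read from the fitted curve at half-maximal effect; plate controls were DMSO for no effect and high-concentration cycloheximide for full effect; nearly all actives have a fitted effect of over 75% in size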
Starred values were filed as active, the others as inactive; u = inconclusive; x = not tested or not shown; [ ] = another dose, or the depositor's remark. Unless noted, calls follow the shape of the dose curve; as a rule, active = well fitted curve in the direction sought with a large enough effect; inconclusive = small, poorly fitted or top-dose-only effect, or another doubt; inactive = no such curve, though single readings can be large; an effect the other way counts as inactive or inconclusive.

SMILES | MmCpn inh | Sfp inh | CCT modulator | G9a inh | PLK1 PBD inh | VDR inh | VDR confirm | VDR FP fluor | VDR bla reporter | VDR cytotox
N=c1n(CC(=O)c2ccc([N+](=O)[O-])cc2)c2ccccc2n1Cc1ccc(Cl)cc1 | 1% | u | -3 | u | 6% | -21% | x | x | x | x
COC(=O)c1ccc(Cn2cc(/C=C\[N+](=O)[O-])c3ccccc32)o1 | -2% | 56µM* | 3 | x | u | 25µM* | 21* | u | u | u
C=CS(=O)(=O)c1c2cc(OC)ccc2nc2ccc(OC)cc12 | x | x | -5 | x | 2.7µM* | 50µM* | 24* | 14µM* | u | u
CCOC(=O)c1sc(NC(=O)C(C)C)c(C#N)c1C | -1% | 12% | -1 | x | 3µM* | 28µM* | 3.8* | u | -8% | -4%
COc1ccc(NC(=O)/C(Cl)=C(/Cl)S(=O)(=O)Cc2ccc(C)cc2)cn1 | -7% | -3% | 0 | 45µM* | 21µM* | 16µM* | 19* | 13µM* | 5.8µM* | 21µM*
COc1ccc(/C=C2\SC(=O)N(CCC(=O)Nc3ccccc3)C2=O)cc1OC | -14% | -5% | 1 | u | -1% | 11% | x | x | x | x
O=S(=O)(/N=S1/CC=CCN1S(=O)(=O)c1ccccc1)c1ccccc1 (stereo not given) | 2% | 1.4µM* | 0 | u | 1.5µM* | 3.5µM* | 5.3* | u | -4% | 22%
COCCNC(=O)C(=O)Nc1ccc2nc3n(c(=O)c2c1)CCCCC3 | x | x | x | -1%[59 µM] | x | 8% | x | x | x | x
COc1ccc(/C=C2\N=C(C)OC2=O)cc1[N+](=O)[O-] | 0% | 11% | 0 | u | u | 79µM* | 11* | u | 29% | 15%
COc1ccc(NC(=O)CSc2nc3cc(OC)c(OC)cc3c3nc(-c4ccccc4)nn23)cc1Cl | x | x | x | 6%[59 µM] | x | -21% | x | x | x | x
CCOC(=O)CC1(NC(=O)C2CCC(=O)N(CCc3ccc(OC)cc3)C2)CCCCC1 (stereo not given) | -16% | 20% | -1 | 58%[59 µM] | 1% | 8% | x | x | x | x
CC1(OC(=O)C2CCCC2)C(=O)C=C2C=C(c3ccsc3)N(CCc3c[nH]c4ccccc34)C=C2C1=O (stereo not given) | -1% | -13% | 0 | -42%[59 µM] | -19% | u | u | u | 10% | 34%
N#CC(C#N)=NNc1ccc(S(=O)(=O)N2CCCCC2)cc1 | 1% | 15% | 1 | 10µM* | -24% | 8.9µM* | 6.7* | 3.2µM* | -8% | u
CCc1nnc(NC(=O)CSc2nccn2-c2cc(C)cc(C)c2)s1 | -2% | 11% | -2 | -21% | -15% | -15% | x | x | x | x

Assay outcomes (PubChem)
